GLP-1R inv ag: inverse agonists of human GLP-1 receptor; P43220; HEK293 GLP-1R CRE-luciferase, luminescence, 24 h; GLP-1R form is constitutively active; Potency, µM (top dose mostly 38.3 µM), most hits filed as inhibitors; 410,000 compounds, 1.6% hits; also: nearly all actives have a fitted effect of over 55% in size
Target sequence (P43220 whole entry, looked up): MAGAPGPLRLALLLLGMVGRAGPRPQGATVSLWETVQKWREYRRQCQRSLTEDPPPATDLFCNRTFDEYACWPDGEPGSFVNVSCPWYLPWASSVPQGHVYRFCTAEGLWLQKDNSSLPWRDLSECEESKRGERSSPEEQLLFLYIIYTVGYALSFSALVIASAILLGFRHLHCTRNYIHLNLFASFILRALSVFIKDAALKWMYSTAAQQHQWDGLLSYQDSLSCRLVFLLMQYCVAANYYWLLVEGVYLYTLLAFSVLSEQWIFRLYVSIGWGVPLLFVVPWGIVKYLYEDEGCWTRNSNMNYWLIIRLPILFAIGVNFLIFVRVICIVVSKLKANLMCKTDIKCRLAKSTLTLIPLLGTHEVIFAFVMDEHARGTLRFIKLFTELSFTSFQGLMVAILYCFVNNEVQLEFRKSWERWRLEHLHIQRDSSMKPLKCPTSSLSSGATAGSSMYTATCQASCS
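Readout was luciferase luminescence, measured 12 min after detection reagent at room temperature. Beforehand, GLP-1R reporter HEK293 cells had sat 12 h, then received compounds for 24 hr at 37 deg C.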
Mito fusion yeast: blocks mitochondrial division or promotes mitochondrial fusion; AID 485298; S. cerevisiae fusion-defective mutant growth rescue, CellTiterGlo 48 h; Potency, µM (doses to about 46.1 µM), hits mostly activators; 320,000 compounds, 0.23% hits; also: nearly all actives have a fitted effect of over 45% in size
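Yeast fusion mutant, YPEG (non-fermentable carbon), compound, 48 h at 37C non-permissive; CellTiterGlo added, 10 min RT, luminescence read. Rescued growth = division inhibition.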
GLP1R ag: agonists of human GLP-1 receptor. P43220. HEK293 GLP-1R CRE-luciferase, luminescence, 4-6 h; cells express a hypersensitive GLP-1R form. Potency, µM (top dose mostly 45.6 µM), most hits filed as activators. 380,000 compounds, 0.007% hits
BRCA1 expr act: increases BRCA1 expression | MCF7-BRCA1-FFLuc reporter, luminescence, 48 h; response scale: scaled: vehicle 0%, 10 µM genistein 100% | Potency, µM (titrated, usually from 46.1 µM), most hits filed as activators | 380,000 compounds, 1.1% hits; also: nearly all actives have a fitted effect of over 80% in size
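Compounds are tested at multiple concentrations on MCF7 BRCA1-luciferase reporter cells seeded at 2000 per well; after 48 h, a single luminescence end-point is taken and curves fitted to the normalized data.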
GLP1R cytotox: cytotoxicity in counter-screen for GLP-1R inverse agonists | 410,000 compounds, 0.13% hits | HEK293 cAMP-luciferase reporter cells, luminescence, 24 h | Potency, µM (highest dose often 38.3 µM), actives largely listed as inhibitors | AID 624418;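 also: loss of luciferase light is scored as toxicity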
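Luminescence readout: signal drop marks cytotoxicity. Plated cells grew 12 h at 37 °C, 5% CO2, received 23 nL compound for 24 h, then got luciferase reagent, read after 12 min at RT.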
Numbers stand for hits; n = inactive; u = inconclusive; x = not tested or not shown. In the library only some 2.8% were active in any assay of this set; here they are far more common. Calls follow the shape of the dose curve; as a rule, active = well fitted curve in the direction sought with a large enough effect; inconclusive = small, poorly fitted or top-dose-only effect, or another doubt; inactive = no such curve, though single readings can be large; an effect the other way counts as inactive or inconclusive.

SMILES | GLP-1R inv ag | Mito fusion yeast | GLP1R ag | BRCA1 expr act | GLP1R cytotox
CCc1cc(=O)oc2cc(C)c3c(-c4ccc(F)cc4)coc3c12 | n | x | x | x | n
COc1ccc(OC)c(/C=C/C(=O)NC2=NCCS2)c1 | n | n | n | n | n
CCN1CCN(c2ncc3c(n2)CCN(Cc2cc(Br)cs2)C3)CC1 | 4.5µM | x | x | x | n
Cc1cc(N2CCCCC2)nc2ccc(NC(=O)c3cccc(F)c3)cc12 | 11µM | x | x | x | u
COc1ccc(CN2CCCCCC2)cc1OC | n | x | n | n | n
COc1ccc(NC(=O)Nc2ccc(Br)c(C)c2)cc1 | n | n | n | 11µM | n
CC1=C(C(=O)OCCOc2ccccc2)C(c2ccc(C)o2)C2=C(CC(C)(C)CC2=O)N1 (configuration not stated) | 7.9µM | n | n | n | n
Cc1nc(Nc2ccc(Cl)cc2Cl)sc1C(=O)Nc1ccccc1 | 10µM | n | n | n | n
COc1ccc(-c2nc(Cn3c(SCc4ccc(C)cc4)nc4cccnc43)c(C)o2)cc1OC | 10µM | x | x | x | n
Cc1ccnc(N(C(=O)Nc2ccccc2)C2=NCC(C)(C)S2)c1 | n | n | n | 3.2µM | u
Cc1ccc(SCCCCN2CCNCC2)cc1 | 2.8µM | n | n | n | n
CCC(C)N(CCNC(=O)c1ccc2c(c1)NC(=O)c1ccccc1S2)C1CCCCC1 (configuration not stated) | 3.55µM | u | n | n | u
O=C(N/N=C/c1cccc2ccccc12)c1cccs1 | n | n | n | 4µM | n
FC(F)(F)c1ccc(CN2C[C@@H]3C(c4ccc(C(F)(F)F)cc4)C4(c5cccnc5)CC3(C4)[C@H]2c2ccccc2)cc1 (some centres not stated) | n | n | n | n | n
O=C(NCc1cccc(C(F)(F)F)c1)C1CC(c2cccc(F)c2)=NO1 (configuration not stated) | u | n | n | n | n
COc1ccc(-c2cc(C(F)(F)F)n3ncc(C(=O)O)c3n2)cc1OC | n | n | n | n | n
O/N=C1\CCCc2ccc(Cl)cc21 | n | n | n | n | n
COC(=O)[C@@]12CCCCN1[C@H](c1ccc(-c3ccc(F)cc3)cc1)[C@@H]1C(=O)N(C)C(=O)[C@@H]12 | u | 13µM | n | n | n
COCCNC(=S)N1CCC(C(=O)c2ccc(Cl)cc2)CC1 | u | x | n | n | n
CCN(CC)c1ccc(/C=N/NC(=O)OC)c(O)c1 | n | n | n | n | n
CN(C)c1ccc(/C=N/NC(=O)c2ccnn2C)cc1 | n | n | n | 12.6µM | n
COc1ccc(-n2nc(C(=O)NCC(=O)N3CCCCC3)c3ccccc3c2=O)c(OC)c1 | n | n | n | 13µM | n
CCOc1ccc(N(C)S(=O)(=O)c2cc(-c3cc(C)no3)ccc2CC)cc1 | 8.91µM | n | n | n | n
Cc1ccc(/C(N)=N/OC(=O)c2cccs2)cc1 | n | n | n | n | u
N#CCC(=O)N1CC2(CC(c3cccc(NC(=O)COc4ccc(Cl)cc4)c3)=NO2)C[C@@H]1C(N)=O (some centres not stated) | n | n | n | n | n
SMILES | GLP-1R inv ag | Mito fusion yeast | GLP1R ag | BRCA1 expr act | GLP1R cytotox
Nc1nc(-c2ccc(Br)cc2)cs1 | u | n | n | 16µM | n
Cn1c(CN2CCCC2)nc2cc(NC(=O)c3ccco3)ccc21 | n | n | n | 5.62µM | n
O=C(/C=C/Nc1ccccc1F)c1ccc(Br)cc1 | n | n | n | n | n
Cc1cc(C)n(-c2nc(NCCCO)c3c4c(sc3n2)CCCC4)n1 | u | n | n | n | u
Cc1cc(C)n(CC(O)COc2ccc(Cl)cc2)n1 (configuration not stated) | n | n | n | n | n
COc1ccc(OC)c(NC(=O)Nc2c(C)n(C)n(-c3ccccc3)c2=O)c1 | n | x | x | x | n
